From PubChem BioAssay AID1030 (National Center for Advancing Translational Sciences (NCATS), 2008)
About 16,000 (7.3%) of roughly 220,000 compounds were called active. Entries that show only a call come without a potency. Roughly 25% stayed inconclusive and do not appear here. Calls follow the shape of the dose curve; as a rule, active = well fitted inhibition curve with a large enough effect (not every such curve was filed as active); inconclusive = small, poorly fitted or top-dose-only effect, or another doubt; inactive = no such curve, though single readings can be large or run the other way. For the sample, actives were picked, then their nearest neighbours and some compounds at random.

target: Aldehyde dehydrogenase 1A1 (Homo sapiens) (UniProt P00352); experiment: qHTS Assay for Inhibitors of Aldehyde Dehydrogenase 1 (ALDH1A1); conditions: Purified ALDH1A1, NADH fluorescence, propionaldehyde substrate; series mostly up to 75.3 µM
Sequence (P00352 whole entry, looked up): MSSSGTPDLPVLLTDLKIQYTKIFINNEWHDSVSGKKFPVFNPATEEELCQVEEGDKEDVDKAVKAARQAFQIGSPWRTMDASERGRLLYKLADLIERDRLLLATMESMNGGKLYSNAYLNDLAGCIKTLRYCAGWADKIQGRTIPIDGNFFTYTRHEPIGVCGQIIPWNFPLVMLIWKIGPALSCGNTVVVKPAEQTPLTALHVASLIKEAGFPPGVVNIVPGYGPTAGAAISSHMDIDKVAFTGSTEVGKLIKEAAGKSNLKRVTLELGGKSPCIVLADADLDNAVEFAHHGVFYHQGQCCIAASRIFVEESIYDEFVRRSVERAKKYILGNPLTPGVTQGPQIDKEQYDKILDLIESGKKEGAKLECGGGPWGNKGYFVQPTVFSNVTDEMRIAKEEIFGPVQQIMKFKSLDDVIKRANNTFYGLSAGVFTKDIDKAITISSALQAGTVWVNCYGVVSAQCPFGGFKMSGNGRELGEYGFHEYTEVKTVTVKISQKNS
Potency is read from the fitted curve at half-maximal effect.

Row | SMILES | Potency | activity, negative = inhibition
1 | CCO[C@@H]1OC(C(N)=O)=C[C@H](c2ccc(Br)cc2)[C@H]1CCCO | inactive | –
2 | COc1cccc(/C=C2\SC(=N)N(c3ccc(F)cc3)C2=O)c1 | inactive | –
3 | CC(C)C(=O)Nc1oc(-c2ccccc2)cc1C#N | inactive | –
4 | CCCCN1C(=O)CCC(C(=O)O)C1c1ccc(OC)cc1 (stereo unspecified) | inactive | –
5 | COc1ccc(CN2CCN(Cc3cn(C)nc3-c3ccccc3)CC2CCO)c(C)c1C (stereo unspecified) | inactive | –
6 | C/C(=N\Nc1nc(N2CCOCC2)nc(N2CCOCC2)n1)c1ccc([N+](=O)[O-])cc1 | inactive | –
7 | CCOC(=O)c1c(NC(=S)NC(=O)/C=C/c2cccs2)sc(C)c1C | inactive | –
8 | Cc1ccc(Cl)cc1NC(=O)COC(=O)C1CCCCC1 | inactive | –
9 | Cc1c(C(=O)Nc2cccc(Cl)c2)cn2c(nc3ccccc32)c1C#N | inactive | –
10 | CC(=O)NC(CC(=O)O)c1ccc(F)cc1 (stereo unspecified) | inactive | –
11 | CC1(C)Cc2cccc(OCC(N)=O)c2O1 | inactive | –
12 | CCCC[C@@H]1C[C@H]1C(NC(=O)c1ccc(-c2ccccc2)cc1)c1ccc(-c2ccccc2)cc1 (stereo partly specified) | inactive | –
13 | CCN(CC)C(=O)CSc1nc2ccccc2n1CC(=O)N1CCN(c2ccccc2OC)CC1 | inactive | –
14 | O=C(O)c1n[nH]nc1-c1ccccc1 | inactive | –
15 | O=C(CSc1nnc(C2CC2)n1Cc1ccccc1)Nc1cccnc1Cl | inactive | –
16 | CC(=O)c1nc(N2C(=O)C3CC=C(C)CC3C2=O)sc1C (stereo unspecified) | 2.51 µM (active) | –
17 | Cc1cccc(C(=O)OC(C)CN2CCN(C)CC2)c1 (stereo unspecified) | inactive | –
18 | CC(=O)c1cccc(CN2CCC(CO)(Cc3ccccc3)CC2)c1 | inactive | –
19 | Cc1cccc(N2CC(C)Cn3c2nc2c3c(=O)n(CC(=O)OCc3ccccc3)c(=O)n2C)c1 (stereo unspecified) | inactive | –
20 | COC(=O)c1ccccc1SC1CC(=O)N(c2cccc(C)c2)C1=O (stereo unspecified) | 17.8 µM (active) | –
21 | COC(=O)C1=C(C(=O)c2ccc(C)cc2)C(c2ccccc2)n2nnnc2N1 (stereo unspecified) | 7.08 µM (active) | –
22 | NS(=O)(=O)c1ccc(NC(=S)NC(=O)c2cccnc2)cc1 | inactive | –

Row | SMILES | Potency | activity, negative = inhibition
23 | Cc1ccc(C(=O)NCCNS(=O)(=O)c2ccccc2)cc1 | inactive | –
24 | O=C(NCCCN1CCN(Cc2ccccc2)CC1)C1CCN(S(=O)(=O)N2CCCC2)CC1 | inactive | –
25 | Cc1noc(C)c1S(=O)(=O)Nc1cc(C(F)(F)F)ccc1N1CCOCC1 | inactive | –
26 | COC(=O)CCC(=O)N1CCCC(CO)(Cc2ccccc2)C1 (stereo unspecified) | inactive | –
27 | Oc1ccc(-c2nncn2-c2ccccc2)cc1 | inactive | –
28 | CCOc1ccc2nc(NC(=O)CSc3nc4c(c(=O)n(C)c(=O)n4C)n3CC)sc2c1 | inactive | –
29 | CN(C(=O)CSc1nnc(Nc2ccccc2)s1)C1CCS(=O)(=O)C1 (stereo unspecified) | inactive | –
30 | CC(=O)N1N=C(c2ccccc2)OC1c1cccnc1 (stereo unspecified) | inactive | –
31 | CCOC(=O)/C=C/C(=O)OCC(=O)NC(c1ccccc1)c1ccccc1 | inactive | –
32 | Cc1ccccc1-c1nnc(SCC(=O)NCc2ccc3c(c2)OCO3)n1C | inactive | –
33 | O=C(CSc1ccc(-c2ccco2)nn1)NCc1ccc2c(c1)OCO2 | 3.55 µM (active) | –
34 | O=C(CCN1C(=O)c2ccccc2C1=O)NCCCn1ccnc1 | inactive | –
35 | CC(=O)c1cc(C#N)c(SCC(=O)Nc2nccs2)nc1C | inactive | –
36 | CC1(C)CC(=O)C(N=Nc2c(F)cccc2F)=C(O)C1 | 12.6 µM (active) | –
37 | CSc1sc(C(=O)NC(=O)NCc2cccnc2)c(C)c1-c1ccon1 | inactive | –
38 | Cc1cc(OCC(=O)NC2CCN(C)CC2)ccc1[N+](=O)[O-] | inactive | –
39 | COc1ccc2[nH]cc(CCNc3nc(-c4cccc(NS(C)(=O)=O)c4)nc4ccccc34)c2c1 | inactive | –
40 | O=C(NNC1=C(C(=O)C(F)(F)F)CCC1)c1ccncc1 | inactive | –
41 | Cc1nc2nc[nH]n2c(=O)c1C/C=C/c1ccccc1 | inactive | –
42 | O=C(CCN1C(=O)c2ccccc2C1=O)Nc1cccc(F)c1 | inactive | –
43 | Cc1cc(=O)[nH]c(=S)[nH]1 | inactive | –
44 | CSc1nc2ccc(NC(=O)c3c(F)cccc3F)cc2s1 | inactive | –

Row | SMILES | Potency | activity, negative = inhibition
45 | CCCCC/C=C\CC1OC1CCCCCCCC(=O)O (stereo unspecified) | inactive | –
46 | CN1CCN(CC(=O)Nc2cccc([N+](=O)[O-])c2)CC1 | inactive | –
47 | Cc1cccc(NC(=O)c2ccc(OCC(=O)NCc3ccccc3)cc2)c1C | inactive | –
48 | COC(=O)c1ccc(-n2cnc3ccccc32)nc1 | inactive | –
49 | COc1cccc(-n2c(=O)c3c(C)c(C(=O)N(C)C)sc3n(CC(=O)NCCc3ccc(OC)c(OC)c3)c2=O)c1 | inactive | –
50 | CC(C)n1c(=S)[nH]c2cc(C(F)(F)F)ccc21 | 31.6 µM (active) | –
51 | Cn1cnnc1Sc1ccc(S(C)(=O)=O)cc1[N+](=O)[O-] | inactive | –
52 | O=C(CSc1nnc(-c2ccco2)n1Cc1ccccc1)NC(=O)NCc1ccco1 | 15.8 µM (active) | –
53 | O=C(Cc1cccc2ccccc12)NCCC1=CCCCC1 | inactive | –
54 | CCOC(=O)/C=c1\s/c(=C\c2ccc(C#N)cc2)c(=O)n1CC(=O)Nc1cccc(C)c1C | inactive | –
55 | O=C1NCC(=O)N(Cc2ccccc2)/C1=C/c1ccccc1 | inactive | –
56 | Cc1cc(Cl)ccc1OCc1nc(-c2ccncc2)no1 | inactive | –
57 | CC(C)CCN1CCN(C/C=C/c2ccco2)CC1CCO (stereo unspecified) | 28.2 µM (active) | –
58 | CCc1nnc(NC(=O)c2cccc(S(=O)(=O)N(C)c3ccc(OC)cc3)c2)s1 | inactive | –
59 | O=C(CC(NS(=O)(=O)c1ccc(Cl)cc1)c1ccco1)NC1CCCC1 (stereo unspecified) | inactive | –
60 | COc1ccc(CCN(C(=O)COc2ccccc2)c2nc(-c3ccccc3)cs2)cc1OC | inactive | –
61 | Fc1ccccc1N=C1Nc2cccc3cccc1c23 | inactive | –
62 | Cc1sc2nc(CSCC(=O)Nc3c(Cl)cccc3Cl)[nH]c(=O)c2c1C | inactive | –
63 | CCOC(=O)c1cc2c(nc1NC(=S)Nc1ccccc1)CC(C)(CC)OC2 (stereo unspecified) | 12.6 µM (active) | –
64 | CCc1ccc2ncc(C(=O)c3ccccc3)c(N3CCOCC3)c2c1 | 4.47 µM (active) | –
65 | Cc1nc(NC(=O)c2cccc(Cl)c2)sc1-c1csc(Nc2cccc(Cl)c2)n1 | inactive | –
66 | NS(=O)(=O)c1ccc(CCNC(=O)c2ccc([N+](=O)[O-])cc2[N+](=O)[O-])cc1 | inactive | –

Row | SMILES | Potency | activity, negative = inhibition
67 | Cc1cc(/C=N/n2cnnc2)c(C)n1-c1cccc(C(=O)O)c1 | inactive | –
68 | Cc1nn(C)cc1/C=C1\CCC/C(=C\c2cn(C)nc2C)C1=O | 28.2 µM (active) | –
69 | CC(C)C(=O)Nc1nnc(Sc2ccc(N(C)C)cc2)s1 | 25.1 µM (active) | –
70 | C=C(C)c1cccc(C(C)(C)NC(=O)NCCN(CC)CC)c1 | inactive | –
71 | CC(NC(=O)c1ccc(N2CCNCC2)c([N+](=O)[O-])c1)C12CC3CC(CC(C3)C1)C2 (stereo unspecified) | inactive | –
72 | COc1ccc2c(c1)c(=O)c(C(=O)c1ccc(Cl)cc1)cn2CC(=O)Nc1ccc(F)cc1 | inactive | –
73 | CCOC(=O)CSc1nc(C)cc2c1C(=O)OC2 | inactive | –
74 | COc1cccc(/C=C/C(=O)Nc2ccc3c(c2)OCCO3)c1 | inactive | –
75 | O=C(NC(=S)Nc1ccc(S(=O)(=O)N2CCOCC2)cc1)c1ccccc1[N+](=O)[O-] | 7.94 µM (active) | –
76 | C1CC1Cc1noc(CN2CCN(CC3CC3)CC2)n1 | inactive | –
77 | Cc1ccc(N=Nc2c(C)[nH]n(-c3ccccc3)c2=O)cc1 | inactive | –
78 | CCn1c(O)c(N=NC2=NC(=O)CS2)c2cc(C)ccc21 | 14.1 µM (active) | –
79 | Cn1c(=O)[nH]c(=O)c2c1nc(N1CCCCCC1)n2CC(=O)c1ccccc1 | inactive | –
80 | CSCCC(NC(=O)c1ccco1)C(=O)OCC(=O)Nc1ncc(Cl)c(C)c1Cl (stereo unspecified) | 22.4 µM (active) | –
81 | COc1ccc(C(=O)C2CCCN(C(=O)c3cc4nc(C)cc(C)n4n3)C2)cc1F (stereo unspecified) | inactive | –
82 | CCCCOC(=O)c1[nH]c(C)c(C(=O)OC)c1C | inactive | –
83 | COc1ccc([C@H]2[C@H](C(C)=O)N3N=Cc4ccccc4C3C23C(=O)OC(C)(C)OC3=O)cc1 (stereo partly specified) | 10 µM (active) | –
84 | CC[C@@]12C=C(/C=C/c3ccccc3)[C@](CC)(C1)[C@H](c1ccccc1)CC2=O | inactive | –
85 | Oc1oc(-c2ccccc2Br)nc1/C=N/c1ccccn1 | 11.2 µM (active) | –
86 | COc1ccc(Cc2nnc(NC(=O)c3cc(OC)c(OC)c(OC)c3)s2)cc1OC | inactive | –
87 | Cc1ccc(S(=O)(=O)N2CCN(C(=O)c3cccs3)CC2)cc1 | inactive | –
88 | O=C(CSc1nnc(-c2ccccc2)o1)N1CCOCC1 | inactive | –

Row | SMILES | Potency | activity, negative = inhibition
89 | Cc1cc([N+](=O)[O-])nn1Cc1ccc(F)cc1 | inactive | –
90 | COc1ccccc1OCC(=O)OCn1c(SC)nnc(C)c1=O | inactive | –
91 | CCCCN(CC(=O)NC(C)(C)C)C(=O)C(=O)Nc1ccc2c(c1)OCCO2 | inactive | –
92 | CCOC(=O)CN1C(=O)C(O)(CC(=O)c2ccccn2)c2ccccc21 (stereo unspecified) | 0.224 µM (active) | –
93 | c1ccc2c(C[n+]3csc4ccccc43)cccc2c1 | 10 µM (active) | –
94 | Cc1cccc(NC(=O)CN2C(=O)c3ccccc3C2=O)c1C | inactive | –
95 | O=C(Nc1nc(-c2ccncc2)cs1)C1COc2ccccc2O1 (stereo unspecified) | 3.55 µM (active) | –
96 | O=C(c1cccc(S(=O)(=O)N2CCOCC2)c1)N1CCOCC1 | inactive | –
97 | CCOC(=O)c1cnc2c(c(C)nn2CC)c1Cl | inactive | –
98 | CN(C)c1ccnc(Nc2ccc(F)cc2)c1C#N | inactive | –
99 | CCCCOC(=O)c1ccc(N2C(=O)CC(N3CCN(C/C=C/c4ccccc4)CC3)C2=O)cc1 (stereo unspecified) | 12.6 µM (active) | –
100 | COC(=O)C1=C(C)NC(=O)NC1/C=C/c1ccccc1 (stereo unspecified) | inactive | –
101 | Cc1cc(C)n(CCNCc2c(C(=O)N3C[C@@H](C)O[C@@H](C)C3)nc3ccc(Cl)cn23)n1 | inactive | –
102 | O=c1c(Cl)c(NCc2ccc(F)cc2Cl)cnn1C12CC3CC(CC(C3)C1)C2 | 15.8 µM (active) | –
103 | CSc1ncccc1C(=O)NC1CCCCCC1 | inactive | –
104 | O=C(O)/C=C/C(=O)NNc1ccc([N+](=O)[O-])cc1 | 14.1 µM (active) | –
105 | O=C(O)c1cccc(S(=O)(=O)NCCO)c1 | – | -6.88% [at 13.5 µM] (inactive)
106 | Cn1cnnc1SCc1nnc(-c2ccccc2Br)o1 | inactive | –
